Test results published in the supplement of paper PMC8728848.
The entries come from a sample that favours the strongest signals as a whole.

Assays:
Test in all cases: glycan array binding signal (z-score within array); higher = stronger binding
Details in all cases: glycan notation: IUPAC condensed, linker removed
[1] = biological target: Fuc(a1-2)Gal6S(b1-4)Glc6S
How it was run: (§1)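 Columns mapping to the same glycan were averaged after glycan names were converted to IUPAC-condensed notation. The data come from 3228 arrays in the Consortium for Functional Glycomics database, limited to those with an available protein sequence. Binding is reported as a within-array Z-score averaged across arrays of one protein sequence and across linkers.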

Fuc(a1-2)[Gal(a1-3)]Gal = biological target: Fuc(a1-2)[Gal(a1-3)]Gal
How it was run: as §1

[2] = biological target: Fuc(a1-3)[Gal(b1-4)]GlcNAc
How it was run: as §1

[3] = biological target: Gal(a1-3)Gal(b1-3)[Fuc(a1-4)]GlcNAc(b1-2)Man(a1-3)[Gal(a1-3)Gal(b1-3)[Fuc(a1-4)]GlcNAc(b1-2)Man(a1-6)]Man(b1-4)GlcNAc(b1-4)GlcNAc
How it was run: as §1

[4] = biological target: Gal(a1-3)Gal(b1-4)[Fuc(a1-3)]GlcNAc(b1-2)Man(a1-3)[Gal(a1-3)Gal(b1-4)[Fuc(a1-3)]GlcNAc(b1-2)Man(a1-6)]Man(b1-4)GlcNAc(b1-4)GlcNAc
How it was run: as §1

[5] = biological target: Gal(b1-3)GlcNAc(a1-6)Gal(b1-4)GlcNAc
How it was run: as §1

[6] = biological target: Gal(b1-3)[Fuc(a1-4)]GlcNAc(b1-3)Gal(b1-3)[Fuc(a1-4)]GlcNAc
How it was run: as §1

[7] = biological target: Gal(b1-4)GalNAc(b1-3)[Fuc(a1-2)]Gal(b1-4)GlcNAc
How it was run: as §1

Gal(b1-4)GlcNAc = biological target: Gal(b1-4)GlcNAc
How it was run: as §1

[8] = biological target: Gal(b1-4)GlcNAc(b1-2)Man(a1-3)Man(b1-4)GlcNAc(b1-4)GlcNAc
How it was run: as §1

[9] = biological target: Gal(b1-4)GlcNAc(b1-2)[Gal(b1-4)GlcNAc(b1-4)]Man(a1-3)[Gal(b1-4)GlcNAc(b1-2)Man(a1-6)]Man(b1-4)GlcNAc(b1-4)GlcNAc
How it was run: as §1

GlcA(b1-3)GlcNAc = biological target: GlcA(b1-3)GlcNAc
How it was run: as §1

[10] = biological target: GlcNAc(a1-4)Gal(b1-4)GlcNAc(b1-3)Gal(b1-4)[Fuc(a1-3)]GlcNAc(b1-3)Gal(b1-4)[Fuc(a1-3)]GlcNAc
How it was run: as §1

[11] = biological target: Man(a1-2)Man(a1-2)Man(a1-3)Man
How it was run: as §1

[12] = biological target: Man(a1-2)Man(a1-6)[Man(a1-3)]Man(a1-6)[Man(a1-2)Man(a1-2)Man(a1-3)]Man(b1-4)GlcNAc(b1-4)GlcNAc
How it was run: as §1

[13] = biological target: Man(a1-3)[Man(a1-6)]Man(a1-6)[Man(a1-3)]Man(b1-4)GlcNAc(b1-4)GlcNAc
How it was run: as §1

[14] = biological target: Neu5Ac(a2-3)Gal(b1-4)[Fuc(a1-3)]GlcNAc(b1-3)GalNAc
How it was run: as §1

[15] = biological target: Neu5Ac(a2-3)Gal6S(b1-4)GlcNAc
How it was run: as §1

[16] = biological target: Neu5Ac(a2-3)Gal6S(b1-4)[Fuc(a1-3)]GlcNAc
How it was run: as §1

[17] = biological target: Neu5Ac(a2-3)[GalNAc(b1-4)]Gal(b1-4)Glc
How it was run: as §1

Neu5Ac(a2-6)Gal = biological target: Neu5Ac(a2-6)Gal
How it was run: as §1

[18] = biological target: Neu5Ac(a2-6)Gal(b1-4)GlcNAc(b1-3)Gal(b1-4)GlcNAc
How it was run: as §1

[19] = biological target: Neu5Ac(a2-6)Gal(b1-4)GlcNAc(b1-3)Gal(b1-4)[Fuc(a1-3)]GlcNAc(b1-3)Gal(b1-4)[Fuc(a1-3)]GlcNAc
How it was run: as §1

[20] = biological target: Neu5Ac(a2-6)GlcNAc(b1-4)GlcNAc
How it was run: as §1

[21] = biological target: Neu5Ac(a2-8)Neu5Ac(a2-3)Gal(b1-4)Glc
How it was run: as §1

[22] = biological target: Neu5Ac9Ac(a2-3)Gal(b1-4)GlcNAc
How it was run: as §1

[23] = biological target: Fuc(a1-2)Gal(b1-4)[Fuc(a1-3)]GlcNAc(b1-3)Gal(b1-4)[Fuc(a1-3)]GlcNAc(b1-3)Gal(b1-4)[Fuc(a1-3)]GlcNAc
How it was run: as §1

Gal(a1-3)Gal = biological target: Gal(a1-3)Gal
How it was run: as §1

[24] = biological target: Gal(b1-3)GlcNAc(b1-3)Gal(b1-4)GlcNAc
How it was run: as §1

Gal3S(b1-3)GlcNAc = biological target: Gal3S(b1-3)GlcNAc
How it was run: as §1

Gal6S(b1-4)GlcNAc = biological target: Gal6S(b1-4)GlcNAc
How it was run: as §1

Glc(a1-4)Glc = biological target: Glc(a1-4)Glc
How it was run: as §1

Glc(a1-6)Glc(a1-6)Glc = biological target: Glc(a1-6)Glc(a1-6)Glc
How it was run: as §1

Glc(b1-4)Glc = biological target: Glc(b1-4)Glc
How it was run: as §1

[25] = biological target: GlcNAc(b1-4)GlcNAc(b1-4)GlcNAc
How it was run: as §1

[26] = biological target: Man(a1-2)Man(a1-2)Man(a1-6)[Man(a1-3)]Man
How it was run: as §1

Neu5Ac(a2-3)Gal = biological target: Neu5Ac(a2-3)Gal
How it was run: as §1

[27] = biological target: Neu5Ac(a2-3)[Neu5Ac(a2-6)]GalNAc
How it was run: as §1

[28] = biological target: Neu5Ac(a2-8)Neu5Ac(a2-8)Neu5Ac(a2-8)Neu5Ac(a2-3)[GalNAc(b1-4)]Gal(b1-4)Glc
How it was run: as §1

[29] = biological target: Neu5Ac(b2-6)Gal(b1-4)GlcNAc
How it was run: as §1

[30] = biological target: Neu5Gc(a2-6)Gal(b1-4)GlcNAc
How it was run: as §1

B1: PEB4 (Campylobacter jejuni), A1VYV6 (protein)
chain: MKKFSLVAAALIAGVALNVNAATVATVNGKSISDAEVSEFFAPMLRGQDFKTLPDNQKKALIQQYIMQDLILQDAKKQNLEKDPLYTKELDRAKDAILVNVYQEKILNTIKIDAAKVKAFYDQNKDKYVKPARVQAKHILVATEKEAKDIINELKGLKGKELDAKFSELAKEKSIDPGSKNQGGELGWFDQSTMVKPFTDAAFALKNGTITTTPVKTNFGYHVILKENSQAKGQIKFDEVKQGIENGLKFEEFKKVINQKGQDLLNSAKVEYK
glycan array binding signal (z-score) [1]: 0.571 | glycan array binding signal (z-score) (Fuc(a1-2)[Gal(a1-3)]Gal): -0.517 | glycan array binding signal (z-score) [2]: -0.387 | glycan array binding signal (z-score) [3]: 3.83 | glycan array binding signal (z-score) [4]: 2.12 | glycan array binding signal (z-score) [5]: 2.54 | glycan array binding signal (z-score) [6]: 2.99 | glycan array binding signal (z-score) [7]: -0.25 | glycan array binding signal (z-score) (Gal(b1-4)GlcNAc): -0.852 | glycan array binding signal (z-score) [8]: -0.258 | glycan array binding signal (z-score) [9]: 2.58 | glycan array binding signal (z-score) (GlcA(b1-3)GlcNAc): 0.752 | glycan array binding signal (z-score) [10]: 4.35 | glycan array binding signal (z-score) [11]: 2.37 | glycan array binding signal (z-score) [12]: 0.969 | glycan array binding signal (z-score) [13]: -0.553 | glycan array binding signal (z-score) [14]: 5.24 | glycan array binding signal (z-score) [15]: 1.6 | glycan array binding signal (z-score) [16]: 2.8 | glycan array binding signal (z-score) [17]: -1.19 | glycan array binding signal (z-score) (Neu5Ac(a2-6)Gal): 0.075 | glycan array binding signal (z-score) [18]: -0.672 | glycan array binding signal (z-score) [19]: -0.544 | glycan array binding signal (z-score) [20]: -0.701 | glycan array binding signal (z-score) [21]: -0.705 | glycan array binding signal (z-score) [22]: -1.05

B2: FaeGab (Escherichia coli) (protein)
chain: WMTGDFNGSVDIGGSITADDYRQKWEWKVGTGLNGFGNVLNDLTNGGTKLTITVTGNKPILLGRTKEAFATPVSGGVDGIPQIAFTDYEGASVKLRNTDGETNKGLAYFVLPMKNAEGTKVGSVKVNASYAGVFGKGGVTSADGELFSLFADGLRAIFYGGLTTTVSGAALTSGSAAAARTELFGSLSRNDILGQIQRVNANITSLVDVAGSYREDMEYTDGTVVSAAYALGIANGQTIEATFNQAVTTSTQWSAPLNVAITYY
glycan array binding signal (z-score) [23]: -0.302 | glycan array binding signal (z-score) (Gal(a1-3)Gal): 0.089 | glycan array binding signal (z-score) [24]: -0.347 | glycan array binding signal (z-score) (Gal3S(b1-3)GlcNAc): -0.012 | glycan array binding signal (z-score) (Gal6S(b1-4)GlcNAc): -0.201 | glycan array binding signal (z-score) (Glc(a1-4)Glc): 8.87 | glycan array binding signal (z-score) (Glc(a1-6)Glc(a1-6)Glc): 10.2 | glycan array binding signal (z-score) (Glc(b1-4)Glc): 4.4 | glycan array binding signal (z-score) [25]: 0.132 | glycan array binding signal (z-score) [26]: 1.91 | glycan array binding signal (z-score) (Neu5Ac(a2-3)Gal): -0.477 | glycan array binding signal (z-score) [27]: -0.489 | glycan array binding signal (z-score) [19]: -0.433 | glycan array binding signal (z-score) [28]: -0.352 | glycan array binding signal (z-score) [29]: -0.473 | glycan array binding signal (z-score) [30]: -0.5
